This note sets out measurements from PubChem BioAssay (NCI).

About 83,000 compounds went through this panel and 20% of them were active in at least one assay; those are over-represented in the sample as a whole.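 Step 1: grow cells in 96-well plates. Step 2: add test compound at a single concentration. Step 3: incubate 48 h. Step 4: record percent growth.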 Unmarked numbers belong to inactive results. The source made the active and inactive calls. How the source made its calls: active means growth percent below 10; inactive means the rest.

Test systems include HCT-15 colon; HT29 colon; SNB-75 CNS; SNB-19 CNS; U251 CNS; PC-3 prostate; UACC-62 melanoma; LOX IMVI melanoma; SK-MEL-28 melanoma.
What all share (test): NCI-60 one-dose screen, 48 h (100 = growth as untreated, 0 = no growth, -100 = all killed)
Details in all cases: 10 µM unless noted

As to `COc1ccc(SC2c3ccc(C)cc3Oc3nc(N)c(C#N)c(N)c32)cc1` (centres undefined), the growth is -79.9% (active) in the assay on HCT-15 colon; -65.1% (active) in the assay with HT29 colon; -45.5% (active) in the assay on SNB-75 CNS; -69.3% (active) in the assay on SNB-19 CNS; -93.3% (active) in the assay with U251 CNS; -67.9% (active) in the assay with PC-3 prostate. Besides, the growth with UACC-62 melanoma was -46.2% (active); with LOX IMVI melanoma, -94.3% (active); in the assay on SK-MEL-28 melanoma it was -82.3% (active).
Turning to `COc1ccc(-c2nc(SCC(=O)Nc3ccc(C(=O)/C=C/c4ccc(Cl)cc4)cc3)[nH]c(=O)c2C#N)cc1`, the growth is 97.9% with HCT-15 colon; 103% with HT29 colon; 85.2% in the assay with SNB-75 CNS; 39.4% in the assay on SNB-19 CNS; -15.3% (active) in the assay on U251 CNS; 93.6% in the assay with PC-3 prostate. Besides, the growth in the assay on LOX IMVI melanoma is -79.4% (active).
On to `CS(=O)(=O)c1ccc(-n2nc(-c3ccc(Br)cc3)c3ccccc3c2=O)cc1`, for which the growth is 93.4% in the assay with HCT-15 colon; 101% in the assay on HT29 colon; 70.5% with SNB-75 CNS; 92.5% in the assay on SNB-19 CNS; 97.1% in the assay with U251 CNS; 89.3% in the assay with PC-3 prostate. The growth in the assay with UACC-62 melanoma was 97%; in the assay on SK-MEL-28 melanoma it was 113%.
As to `COc1cccc2c1C(=O)c1c(O)c3c(c(O)c1C2=O)C[C@](O)(C(=O)CO)C[C@H]3O[C@@H]1C[C@@H](NC(=O)CCCN(C)C2(c3ccc(F)cc3)CC3CCC2C3)[C@H](O)[C@@H](C)O1` (some centres undefined), the growth was 3.39% (active) in the assay with HCT-15 colon; -61.2% (active) with HT29 colon; 30% in the assay on SNB-75 CNS; -66% (active) with SNB-19 CNS; -98% (active) in the assay on U251 CNS; -76.7% (active) in the assay on PC-3 prostate. Further, the growth in the assay with LOX IMVI melanoma was -94.4% (active).
As to `CCC#CC[C@H](O)C/C=C1/C(=O)C=C[C@@H]1C/C=C\CCCC(=O)OC`, the growth in the assay with HCT-15 colon was 3.26% (active); with HT29 colon it was -80.2% (active); with SNB-75 CNS, 43.5%; in the assay on SNB-19 CNS, 23.8%; in the assay with U251 CNS, 0.174% (active); in the assay with PC-3 prostate, 1.55% (active). For the same compound, the growth with LOX IMVI melanoma is -72.2% (active).
`CCOc1ccc(C(C)=O)cc1NC(=O)c1cccc(-c2nnn(CC)n2)c1`: the growth was 46.8% in the assay with HCT-15 colon; 7.72% (active) with HT29 colon; 6.99% (active) with SNB-75 CNS; 36.5% in the assay with SNB-19 CNS; 22.1% in the assay with U251 CNS; 27.3% in the assay with PC-3 prostate. For the same compound, in the assay on LOX IMVI melanoma, the growth is 49.2%.
For the compound `NC(=NCCCOc1ccc(Cl)cc1)Nc1ccc(Cl)cc1`, the growth in the assay on HCT-15 colon is 56%; with HT29 colon, 1.24% (active); in the assay with SNB-75 CNS it was 44.8%; with SNB-19 CNS, 19.3%; in the assay on U251 CNS it was 41.2%; with PC-3 prostate, 26.7%. The growth in the assay with LOX IMVI melanoma was 40.3%.
Consider `O=C(O)COc1ccc(Cl)cc1C1CCCCC1`, for which the growth in the assay with HCT-15 colon was 106%; with HT29 colon, 104%; with SNB-75 CNS, 88.1%; in the assay on SNB-19 CNS it was 99.9%; in the assay with U251 CNS it was 102%; in the assay on PC-3 prostate it was 102%. In addition, the growth in the assay with UACC-62 melanoma was 95.6%; in the assay on SK-MEL-28 melanoma, 108%.
Take `COc1ccc2c(c1)CC/C(=C\c1cncc(Br)c1)C2=O`: the growth in the assay on HCT-15 colon is 94.7%; in the assay with HT29 colon, 79.7%; in the assay with SNB-75 CNS, 120%; in the assay with SNB-19 CNS, 90.7%; in the assay with U251 CNS it was 85.9%; in the assay on PC-3 prostate, 92.7%. The growth in the assay with LOX IMVI melanoma was 88.3%.
As for `COc1ccc(CN2c3ccccc3Sc3ccccc32)c(C(F)(F)F)c1`, the growth was 37.3% in the assay with HCT-15 colon; 2.45% (active) in the assay with HT29 colon; 7.8% (active) in the assay on SNB-75 CNS; 32.7% in the assay on SNB-19 CNS; 20.6% with U251 CNS; 26.9% in the assay on PC-3 prostate. Also, the growth with LOX IMVI melanoma is 54.7%.
Consider `COc1ccc(Nc2cc(C)nc(N3CCN(c4ccnc5cc(Cl)ccc45)CC3)n2)cc1`, for which the growth in the assay with HCT-15 colon was 14.8%; in the assay with HT29 colon, 9.85% (active); in the assay with SNB-75 CNS it was 42.7%; in the assay with SNB-19 CNS, 48.1%; with U251 CNS, 37.6%; in the assay with PC-3 prostate, 33%. Also, the results for the growth with UACC-62 melanoma and in the assay on SK-MEL-28 melanoma were 17.7% and 59.9%, respectively.
Take `COc1cc2c(cc1O)CC[C@@H]1[C@@H]2CC[C@]2(C)[C@@H](OCCCN(C)C)CC[C@@H]12`: the growth was -54.6% (active) in the assay with HCT-15 colon; -90.8% (active) in the assay with HT29 colon; -65.4% (active) in the assay with SNB-75 CNS; -20.6% (active) in the assay with SNB-19 CNS; -74.2% (active) in the assay with U251 CNS; -18.6% (active) in the assay with PC-3 prostate. The growth with LOX IMVI melanoma was -91.5% (active).
Turning to `c1ccc2[nH]c(-c3ccc(Nc4nc(N5CCCC5)nc5[nH]ncc45)cc3)nc2c1`, the growth in the assay on HCT-15 colon was -36.2% (active); in the assay with HT29 colon, -49.1% (active); with SNB-75 CNS, -79.2% (active); in the assay on SNB-19 CNS, 15.5%; with U251 CNS, -66.1% (active); with PC-3 prostate, 0.946% (active). Also, in the assay with LOX IMVI melanoma, the growth was -84.4% (active).
With `COc1cc2c(cc1O)CC[C@@H]1[C@@H]2CC[C@]2(C)[C@@H](OCCN(C)C)CC[C@@H]12`, the growth in the assay on HCT-15 colon is 34%; in the assay on HT29 colon it was 3.38% (active); with SNB-75 CNS, 17.8%; with SNB-19 CNS, 52.4%; in the assay on U251 CNS, 27.4%; in the assay with PC-3 prostate, 45.4%. Further, the growth in the assay on LOX IMVI melanoma was 52.5%.
`C=C1C(=O)O[C@H]2[C@H]1CC/C(COC(=O)NCCc1ccc(OC)c(OC)c1)=C\CC[C@@]1(C)O[C@@H]21`: the growth is 61.7% in the assay on HCT-15 colon; 32.8% with HT29 colon; 61.2% in the assay with SNB-75 CNS; 90.1% with SNB-19 CNS; 76.8% in the assay with U251 CNS; 78.8% in the assay with PC-3 prostate. Further, the growth in the assay with LOX IMVI melanoma is 75%.
Take `COc1ccc2c(c1)C(=O)/C(=C/c1ccccn1)CC2`: the growth was 68.5% in the assay with HCT-15 colon; 43.3% in the assay with HT29 colon; 75.8% in the assay with SNB-75 CNS; 76.1% in the assay with SNB-19 CNS; 69.3% in the assay with U251 CNS; 87.6% in the assay with PC-3 prostate. Besides, the growth in the assay with LOX IMVI melanoma is 44.5%.
Consider `O=c1oc2c(C(F)(F)F)cccc2cc1-c1csc(Nc2ccc(OCCF)cc2)n1`, for which the growth in the assay with HCT-15 colon is 17.3%; in the assay on HT29 colon, -11.5% (active); with SNB-75 CNS it was 19.3%; in the assay with SNB-19 CNS it was 27.7%; in the assay with U251 CNS, 5.11% (active); with PC-3 prostate, 21%. The growth with LOX IMVI melanoma is 19.7%.
